This note sets out measurements from ChEMBL document CHEMBL1961873, “Compounds: GSK PKIS; Assays: Nanosyn kinase panel” (2012).

Broadly, the inhibition is the change of the read-out against control, counted positive when it falls.

“And” between values parts separate entries of the source, which are not always exact repeats. Equal entries are not always repeated.
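Further: reported value is the mean percent inhibition of RSK3, from the GSK PKIS screening panel.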

The target in this test is Ribosomal protein S6 kinase alpha-2 (Homo sapiens) (UniProt Q15349). To be noted: at 0.1 µM.
Sequence of Ribosomal protein S6 kinase alpha-2 (Homo sapiens) (Q15349 whole entry): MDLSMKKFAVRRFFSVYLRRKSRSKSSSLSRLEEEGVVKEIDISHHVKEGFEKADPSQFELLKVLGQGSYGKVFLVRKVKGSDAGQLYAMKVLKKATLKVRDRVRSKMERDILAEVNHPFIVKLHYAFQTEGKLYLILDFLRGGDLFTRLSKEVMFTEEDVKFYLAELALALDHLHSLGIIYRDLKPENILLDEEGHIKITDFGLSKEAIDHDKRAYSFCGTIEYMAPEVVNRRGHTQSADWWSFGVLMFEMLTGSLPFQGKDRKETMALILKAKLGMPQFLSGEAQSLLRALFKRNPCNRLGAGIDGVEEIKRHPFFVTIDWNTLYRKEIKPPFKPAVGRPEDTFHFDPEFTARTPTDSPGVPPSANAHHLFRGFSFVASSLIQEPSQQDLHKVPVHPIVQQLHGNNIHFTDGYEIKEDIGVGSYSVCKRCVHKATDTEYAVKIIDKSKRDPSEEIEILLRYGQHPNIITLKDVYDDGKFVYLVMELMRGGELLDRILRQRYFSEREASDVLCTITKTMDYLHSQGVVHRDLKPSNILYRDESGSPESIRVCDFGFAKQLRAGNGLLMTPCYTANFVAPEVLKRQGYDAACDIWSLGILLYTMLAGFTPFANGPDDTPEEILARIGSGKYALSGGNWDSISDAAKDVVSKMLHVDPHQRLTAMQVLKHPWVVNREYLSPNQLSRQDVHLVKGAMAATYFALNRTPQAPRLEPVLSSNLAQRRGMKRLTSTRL
For `c1cnn2ncc(-c3ccnc(NCCCN4CCOCC4)n3)c2c1`, the inhibition was 1.93%.
For `FC(F)(F)CNc1nccc(-c2cnn3ncccc23)n1` the value was 0.89%.
Regarding `CCS(=O)(=O)c1ccc(OC)c(Nc2ncc(-c3cccc(F)c3)o2)c1`, the inhibition was found to be 4.07%.
For `COc1ccc(Nc2ncc(-c3ccccc3)o2)cc1OC` the value was 1.32%; for `Cc1nnc(-c2cccc(-c3ccc(C(=O)NCC4CC4)cc3)c2)o1`, 3.01%.
The result for `COc1cc(N2CCN(C(C)C)CC2)ccc1Nc1nc(Nc2cccc3ncccc23)c2cc[nH]c2n1` reads 1.37%; that for `Cn1c(-c2nonc2N)nc2cnccc21`, 8.32%; that for `CC1=C(C(=O)Nc2ccc3[nH]nc(C)c3c2)C(c2ccc(C(F)(F)F)cc2)CC(=O)N1` (stereo unspecified), 1.77%.
`CN1CCC(n2cnc(-c3ccc(F)cc3)c2-c2ccnc(NCCO)n2)CC1`: the inhibition was 3.09%.
For `COc1cc(Nc2ncc(-c3ccccc3)o2)cc(OC)c1` the value was 1.71%.
On to `CC1=C(C(=O)Nc2ccc3[nH]ncc3c2)C(c2ccc(F)cc2)N=C(c2ccc(C(F)(F)F)nc2)N1` (stereo unspecified), for which the inhibition came to 1.05%.
For `Cc1ccc(-c2cc3c(NC(=O)C4CC4)ncnc3o2)cc1` the value was 2.35%.
For `O=C1Nc2ccccc2/C1=C1\CCc2cc(O)ccc21` the value was 9.8%; for `CN(C)CCNC(=O)Nc1ccc(N(C)c2ccnc(Nc3ccc(CS(C)(=O)=O)cc3)n2)cc1`, 2.14%.
On to `CS(=O)(=O)CCNCc1ccoc1-c1ccc2ncnc(Nc3ccc(OCc4ccccc4)cc3)c2c1`, for which the inhibition stood at 1.27%.
The result for `CS(=O)(=O)Nc1ccc(-c2ccc3c(NC(=O)C4CC4)n[nH]c3c2)cc1` reads 0.73%; that for `O=C(Nc1n[nH]c2nnc(-c3cccnc3)cc12)C1CC1`, 0.73%.
The result for `CC1(C)CC(n2cnc(-c3ccc(F)cc3)c2-c2ccnc(N)n2)CC(C)(C)N1` reads 1.16%.
For `CNC(=O)c1ncccc1Nc1nc(Nc2cc3c(cc2OC)CCCN3C(=O)CN(C)C)nc2[nH]ccc12` the value was 3.13%; for `COc1cccc(-n2ncc3c(N/N=C/c4ccc(C(=O)NCCN(C)C)cc4)ncnc32)c1`, 1.89%; for `Cc1c2ccc(N(C)c3ccnc(Nc4cccc(S(N)(=O)=O)c4)n3)cc2nn1C`, 3.56%.
For the molecule `OCCCNc1nccc(-c2c(-c3ccc(F)cc3)nn3cc(C(F)(F)F)ccc23)n1`, the inhibition was determined as 1.69%.
The result for `COc1cccc(Nc2nccc(-c3cnn4ncccc34)n2)c1` reads -0.61%.
For `O=C(O[C@H]1CN[C@H](C#Cc2cc3ncnc(Nc4ccc(OCc5cccc(F)c5)c(Cl)c4)c3s2)C1)N1CCOCC1` the value was 2.72%; for `NS(=O)(=O)c1ccc(N/N=C2\C(=O)Nc3ccc(C(=O)NCc4ccncc4)cc32)cc1`, 1.92%.
The result for `CS(=O)(=O)CCNCc1ccc(-c2ccc3ncnc(Nc4ccc(OCc5ccccc5)cc4)c3c2)o1` reads 3.11%.
As for `CCOc1ccc2c(-c3ccnc(Nc4cc(OC)cc(C(F)(F)F)c4)n3)cnn2n1`, the inhibition was found to be 0.44%.
For the molecule `Nc1nonc1-c1nc2cnccc2n1C1CC1`, the inhibition was 67% and 69.5%.
For `CCN1CCC(C(=O)Nc2n[nH]c3nnc(-c4cccc(F)c4F)cc23)CC1`, the inhibition was -0.71%.
For the molecule `CS(=O)(=O)CCNCc1ccc(-c2ccc3ncnc(Nc4ccc(OCc5cccc(C(F)(F)F)c5)cc4)c3c2)o1`, the inhibition was determined as 1.21%.
With `Nc1nccc(-c2c(-c3ccc(F)cc3)ncn2C2CCNCC2)n1`, the inhibition is -1.68% and 0.37%.
